# Test results published in PubChem BioAssay (Tox21).
# Results filed as inconclusive are left out. Where a call stands in place of a potency, no number is given. Activity calls are given as the source filed them. Calls follow the shape of the full dose curve. Starred links: 1 amine or outer side, 2 acyl side, 3 side chain; linkers in the order of their positions; H or OH if unused. Positions of bridges follow the written chain, without caps; N, C: chain ends. Non-standard residues stand in square brackets, D forms with d. Residues, ends and D or L forms follow the SMILES beside them. *: point of attachment. X5 = NC1=N[C@@H]([C@H](N[*:1])C(=O)[*:2])C[C@H](O)N1; ΔAla(Z-3-ureido) = NC(=O)N/C=C(\N)C(=O)O; β3hOrn = NCCC[C@H](N)CC(=O)*; Dap = NC[C@H](N)C(=O)O
# Assay: qHTS assay for small molecules that induce genotoxicity in human embryonic kidney cells expressing luciferase-tagged ATAD5 - cell viability (AID 651634); also: nearly all actives have a fitted effect of over 25% in size
# Conditions: HEK293T ATAD5-luc cells viability, CellTiter-Fluor, 15.5 h; series mostly up to 83.3 µM
# Source text: National Center for Advancing Translational Sciences [NCATS]
# NIH Chemical Genomics Center [NCGC]
# U.S. Environmental Protection Agency [EPA]
# National Institutes of Environmental Health Sciences [NIEHS]
# National Toxicology Program [NTP]
# U.S. Food and Drug Administration [FDA]
# Enhanced Level of Genome Instability Gene 1 (ELG1; human ATAD5) protein levels increase in response to various types of DNA damage. Using a luciferase reporter-gene tagged with ElG1, a cell-based assay [developed by Kyungjae Myung, NHGRI, NIH] was used to measure the induction of ATAD5 in human embryonic kidney cells (HEK293T). So, increase in luciferase activity can be used to identify the compounds that cause genetic stress. In addition to genotoxicity, these cells were also used to test for cytotoxicity by measuring the protease activity within live cells.
# Tox21 Assay Protocol Summary:
# For cytotoxicity screening, 2,000 cells in 5 uL/well were dispensed into white, solid-bottom 1536-well plates using a Multidrop Combi (Thermo Scientific) dispenser. Following transfer of 23 nL compound or DMSO vehicle by a pin tool, the plates were incubated 15.5 hr at 37C and 5% CO2. 1 ul CellTiter-Fluor reagent (Promega, Madison, WI) was then added to each plate and following 30 min incubation at 37C, fluorescence intensity was quantified on a ViewLux CCD-based plate reader.
# Potency is read from the fitted curve at half-maximal effect.
row,SMILES,Potency
1,CO[C@H]1C[C@H](O[C@H]2[C@H](C)O[C@@H](O[C@@H]3/C(C)=C/C[C@@H]4C[C@@H](C[C@]5(C=C[C@H](C)[C@@H](C6CCCCC6)O5)O4)OC(=O)[C@@H]4C=C(C)[C@@H](O)[C@H]5OC/C(=C\C=C\[C@@H]3C)[C@]54O)C[C@@H]2OC)O[C@@H](C)[C@@H]1O,13.3 µM (active)
2,OC[C@H]1OC([S-])[C@H](O)[C@@H](O)[C@@H]1O.[Au+] (stereo not given in full),inactive
3,CC(C)N=c1cc2n(-c3ccc(Cl)cc3)c3ccccc3nc-2cc1Nc1ccc(Cl)cc1,inactive
4,CO[C@H]1[C@@H](O)[C@H](N)[C@@H](O[C@H]2O[C@H]([C@H](C)N)CC[C@H]2N)[C@H](O)[C@@H]1N(C)C(=O)CN,inactive
5,CCCCC/C=C\C/C=C\C/C=C\CCCCC(=O)O,inactive
6,CSc1nc2cc(Oc3cccc(Cl)c3Cl)c(Cl)cc2[nH]1,29.8 µM (active)
7,COC(=O)[C@H]1[C@H]2C[C@@H]3c4[nH]c5cc(OC)ccc5c4CCN3C[C@H]2C[C@@H](OC(=O)/C=C/c2cc(OC)c(OC)c(OC)c2)[C@@H]1OC,inactive
8,CCCCCCCCCCCCCCCCCC(=O)[O][Al],inactive
9,COCC1=C(C(=O)OC(C)OC(=O)OC(C)C)N2C(=O)[C@@H](NC(=O)/C(=N\OC)c3csc(N)n3)[C@H]2SC1 (stereo not given in full),inactive
10,CCc1ccc(S(=O)(=O)O)cc1,inactive
11,CCC(C)[C@@H](N)C(=O)O (stereo not given in full),inactive
12,NC(=O)OC[C@@H]1[C@H](NC(=O)/C(=N\OCC(=O)O)c2csc(N)n2)C(=O)N1S(=O)(=O)O,inactive
13,Cc1nc(NS(=O)(=O)c2ccc(N)cc2)nc(C)c1Br,inactive
14,CCC(=O)OCC(=O)[C@@]1(OC(=O)CC)[C@@H](C)C[C@H]2[C@@H]3CCC4=CC(=O)C=C[C@]4(C)[C@@]3(F)[C@@H](O)C[C@@]21C,inactive
15,COc1ccc(CNCC(O)COc2ccc3[nH]c(=O)ccc3c2)cc1OC (stereo not given),inactive
16,CN1C(=O)CN2CCc3ccccc3C2c2cc(Cl)ccc21 (stereo not given),inactive
17,CCCCC[C@H](O)/C=C/[C@@H]1[C@H]2C/C(=C/CCCC(=O)O)O[C@H]2C[C@H]1O,inactive
18,COc1ccc(C(=O)CCC(=O)O)c2ccccc12,inactive
19,CCOC(=O)c1cc(-c2ccccc2)nc2ccc(C)cc12,inactive
20,COC(=O)CCC[N+](C)(C)C,inactive

row,SMILES,Potency
1,CN1CCN(CCC=C2c3ccccc3Sc3ccc(S(=O)(=O)N(C)C)cc32)CC1,29.8 µM (active)
2,NC[C@@H]1O[C@H](O[C@H]2[C@@H](O)[C@H](O[C@@H]3[C@@H](O)[C@H](N)C[C@H](N)[C@H]3O[C@H]3O[C@H](CN)[C@@H](O)[C@H](O)[C@H]3N)O[C@@H]2CO)[C@H](N)[C@@H](O)[C@@H]1O,inactive
3,C=C[C@]1(C)C[C@@H](OC(=O)CO)[C@]2(C)[C@H](C)CC[C@]3(CCC(=O)[C@H]32)[C@@H](C)[C@@H]1O,inactive
4,O=C(Nc1ccc(O)cc1)c1ccccc1O,inactive
5,COc1cc(Br)c(C[N+]2(CCOCCC3CCC4CC3C4(C)C)CCOCC2)cc1OC (stereo not given),inactive
6,CC1(C)S[C@@H]2[C@H](NC(=O)C(N)c3ccccc3)C(=O)N2[C@H]1C(=O)OC1OC(=O)c2ccccc21 (stereo not given in full),inactive
7,CN=C(NC)NCc1ccccc1,inactive
8,CC(=O)Nc1c(I)c(C(=O)N[C@H]2C(O)O[C@H](CO)[C@@H](O)[C@@H]2O)c(I)c(N(C)C(C)=O)c1I (stereo not given in full),inactive
9,CCCCCCCN(CC)CCCC(O)c1ccc(NS(C)(=O)=O)cc1 (stereo not given),inactive
10,O=P(O)(O)C(Sc1ccc(Cl)cc1)P(=O)(O)O,inactive
11,NCCC[C@H](N)CC(=O)N[C@H]1CNC(=O)[C@H]([C@H]2C[C@H](O)NC(N)=N2)NC(=O)/C(=C/NC(N)=O)NC(=O)[C@H](CO)NC(=O)[C@H](CO)NC1=O (β3hOrn-[Dap]SS[ΔAla(Z-3-ureido)][X5]; lactam 1-C),inactive
12,CC1CCC(NC(=O)N(CCCl)N=O)CC1 (stereo not given),inactive
13,O=C(CO)[C@@H](O)[C@H](O)[C@@H](O)C(=O)O,inactive
14,CN(C)C(=O)CCSC(SCCC(=O)O)c1cccc(/C=C/c2ccc3ccc(Cl)cc3n2)c1 (stereo not given),23.7 µM (active)
15,CCCCCCCCCCCCCCCC(=O)OC[C@@H](O)[C@H]1OC[C@H](O)[C@H]1O,inactive
16,CCCCCCCCCCCCCCCCSCC(COC)COP(=O)([O-])OCC[N+](C)(C)C (stereo not given),inactive
17,CN(C(=O)CO)c1c(I)c(C(=O)NCC(O)CO)c(I)c(C(=O)NCC(O)CO)c1I (stereo not given),inactive
18,O=C(NOC[C@H](O)CO)c1ccc(F)c(F)c1Nc1ccc(I)cc1F,inactive
19,CCN(CC)c1ccc(N=Nc2ccc(S(=O)(=O)N(C)C)cc2)c(S(=O)(=O)NCC[n+]2ccccc2)c1,inactive
20,CC(CN(C)C)CN1c2ccccc2Sc2ccc(C(F)(F)F)cc21 (stereo not given),inactive
